Outcome and AC50 data for 40 compounds are collected here from PubChem BioAssay (EPA / NIEHS).

Inconclusive results are not listed. Active and inactive are the calls of the source. How the source made its calls: active means hit-call score of the fitted dose curve at least 0.9, where 1 is the maximum; inconclusive means response in the unintended direction; inactive means score below 0.9.

For orientation: AC50 means the concentration at which the activity in the assay is half-maximal.

Sequence of human Peroxisome Proliferator-activated Receptor alpha (PPARa), PPARA (gene 5465) (Q07869 whole entry, looked up): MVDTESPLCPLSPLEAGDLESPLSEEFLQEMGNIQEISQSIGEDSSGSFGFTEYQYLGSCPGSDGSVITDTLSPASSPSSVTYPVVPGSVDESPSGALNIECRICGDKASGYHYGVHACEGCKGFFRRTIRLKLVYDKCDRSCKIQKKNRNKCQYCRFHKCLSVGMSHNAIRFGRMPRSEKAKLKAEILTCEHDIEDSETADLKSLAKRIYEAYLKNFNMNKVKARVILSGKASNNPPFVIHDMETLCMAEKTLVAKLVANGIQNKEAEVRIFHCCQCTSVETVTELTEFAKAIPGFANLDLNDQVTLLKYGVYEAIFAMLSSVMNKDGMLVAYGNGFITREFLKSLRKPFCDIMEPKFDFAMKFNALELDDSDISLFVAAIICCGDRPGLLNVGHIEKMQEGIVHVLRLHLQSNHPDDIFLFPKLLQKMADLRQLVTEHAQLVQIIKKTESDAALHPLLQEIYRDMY

The test addresses human Peroxisome Proliferator-activated Receptor alpha (PPARa), PPARA (gene 5465) (UniProt Q07869). Kind of test: ATG_PPARa_TRANS: Attagene TRANS-FACTORIAL HepG2 Assay for human Peroxisome Proliferator-activated Receptor alpha (PPARa) (AID 2283001).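 On AC50: potency for gain of reporter signal over DMSO so agonist or activator.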 The protocol: ATG_TRANS is a cell-based, multiplexed-readout assay that uses HepG2, a human liver cell line, with measurements taken at 24 hours after chemical dosing in a 24-well plate.ATG_PPARa_TRANS is one of 30 assay component(s) measured or calculated from the ATG_TRANS assay. It is designed to make measurements of mRNA induction, a form of inducible reporter, as detected with fluorescence intensity signals by Reverse transcription polymerase chain reaction (RT-PCR) and Capillary electrophoresis technology.Data from the assay component ATG_PPARa_TRANS was analyzed into 1 assay endpoint. This assay endpoint, ATG_PPARa_TRANS, was analyzed in the positive analysis fitting direction relative to DMSO as the negative control and baseline of activity. Using a type of inducible reporter, measures of mRNA for gain-of-signal activity can be used to understand the reporter gene at the transcription factor-level as they relate to the gene PPARA. Furthermore, this assay endpoint can be referred to as a primary readout, because this assay has produced multiple assay endpoints where this one serves a reporter gene function. To generalize the intended target to other relatable targets, this assay endpoint is annotated to the nuclear receptor intended target family, where the subfamily is non-steroidal.
Human liver HepG2 cells are transiently transfected with multiple reporter transcription units (MRTUs) in 6-well plates using FuGene 6 reagent (Roche; 3 ml FuGene/1 mg DNA). The MRTU constructs are regulated by a cis-regulating element (promoter). […] A major difference between the CIS and TRANS system is that in CIS activities of endogenous TFs are measured, whereas the TRANS assay evaluates changes in activities of exogenous, chimeric NR-Gal4 proteins. […] At the end of 24 hour incubation, total RNA was isolated using TriZol reagent (Invitrogen). The isolated RNA is then reverse-transcribed using oligo(dT) primer and Mo-MLV reverse transcriptase (Invitrogen) with DNAse I (Ambion) treatment for 30 min. The one-tenth of the produced cDNA was amplified by PCR using Taq DNA polymerase (Invitrogen) and two reporter sequence-specific primers. The PCR products were fluorescently labeled by primer extension with 6-arboxyfluorescein (6-FAM) 5'-labeled reporter sequence-specific primer (2 min at 95 C, 20 s at 68 C and 10 min at 72 C) and these products were digested with 5U of HpaI (New England Biolabs) for 2h at 37 C. The fragments were purified using Qiaquick PCR columns (Qiagen), analyzed on an ABI 3130xL genetic analyzer (Applied Biosystems) with peak positions identified by using a set of X-rhodamine (ROX)-labeled MapMarker1000 molecular weight standards (BioVentures). The raw capillary electrophoresis data was processed using Attagraph software (Attagene).
On to `O=C1OC(=O)C2C3C=CC(C3)C12` (stereo not given), for which the call was inactive.

For `CCNc1ccccc1`, the call was inactive.

With `COc1ccc2sc(C(=O)Nc3nnn[nH]3)c(OC(C)C)c2c1`, the result was inactive.

Turning to `CCCCCCCCO`, the result was inactive.

As for `CC/C(=C\C(=N/O)C(N)=O)C(C)[N+](=O)[O-]` (stereo not given), the compound was classed as inactive.

On to `O=C(O)CCN(C1(C(=O)NO)CCCC1)S(=O)(=O)c1ccc(Oc2ccc(F)cc2)cc1`, for which the outcome was inactive.

On to `CC(C)=CCCC(C)CCO` (stereo not given), for which the AC50 was 65.5 µM (active).

On to `CCCCC(CC)COC(=O)CCCCCCCCC(=O)OCC(CC)CCCC` (stereo not given), for which the outcome was inactive.

On to `CCC(C)(C)C(=O)O[C@H]1C[C@@H](C)C=C2C=C[C@H](C)[C@H](CC[C@@H]3C[C@@H](O)CC(=O)O3)[C@H]21`, for which the result was inactive.

Regarding `CCc1cc(SCc2sc(-c3ccc(C(F)(F)F)cc3)nc2CN2CCN(c3ccc(OC)cc3)CC2)ccc1OCC(=O)O`, the AC50 was 0.0501 µM (active).

Turning to `O=C1CCCCCN1`, the AC50 was 3.37 µM (active).

Turning to `CCOC(=O)CC(CC(=O)OCC)(OC(C)=O)C(=O)OCC`, the compound was called inactive.

`C1N2CN3CN1CN(C2)C3`: the call was inactive.

On to `CC[C@H]1CC[C@H](NCc2cc3c(cc2OC)[C@H]2C[C@H]2C(=O)N3C)[C@H](c2ccccc2)N1`, for which the result was inactive.

In the case of `COC(=O)c1c(Cl)c(Cl)c(C(=O)OC)c(Cl)c1Cl`, the compound was classed as inactive.

In the case of `C=CCCCCCCCCC(=O)O`, the AC50 was 26.7 µM (active).

Consider `COc1ccc(/C=C/S(=O)(=O)NC(=O)c2ccc(C)cc2Cl)cc1`, for which the compound was classed as inactive.

On to `Nc1ccc(Nc2ccccc2)cc1`, for which the outcome was inactive.

For `COc1cccc(-c2ccc(/C=C\CN3CCCCCC3)cc2Cl)c1`, the call was inactive.

Consider `CC(C)CCO`, for which the compound was called inactive.

Turning to `CCOC(=O)c1ccc(C2CCC(NC[C@H](O)COc3ccc(O)c(NS(C)(=O)=O)c3)CC2)cc1` (stereo not given in full), the AC50 was 54.8 µM (active).

As for `Oc1ccc2c(c1)-c1ccccc1C2`, the outcome was inactive.

Regarding `CC(=O)c1ccc2c(c1)[C@H](NC(=O)c1ccc(F)cc1)[C@@H](O)C(C)(C)O2`, the call was inactive.

With `Cc1ccc(S(=O)(=O)O)cc1C`, the compound was classed as inactive.

In the case of `Cc1c(-c2cccnc2)c2ccccc2n1CCCCC(=O)O`, the result was inactive.

For `CCOC(=O)COc1ccc2c(c1)CC(NCC(O)c1cccc(Cl)c1)CC2` (stereo not given), the AC50 was 33 µM (active).

In the case of `O=C(OC[C@H]1O[C@@H](OC(=O)c2cc(O)c(O)c(OC(=O)c3cc(O)c(O)c(O)c3)c2)[C@H](OC(=O)c2cc(O)c(O)c(OC(=O)c3cc(O)c(O)c(O)c3)c2)[C@@H](OC(=O)c2cc(O)c(O)c(OC(=O)c3cc(O)c(O)c(O)c3)c2)[C@@H]1OC(=O)c1cc(O)c(O)c(OC(=O)c2cc(O)c(O)c(O)c2)c1)c1cc(O)c(O)c(OC(=O)c2cc(O)c(O)c(O)c2)c1`, the compound was classed as inactive.

`CC[C@H](C)C(=O)O[C@H]1C[C@@H](C)C=C2C=C[C@H](C)[C@H](CC[C@@H]3C[C@@H](O)CC(=O)O3)[C@H]21`: the result was inactive.

`CC[C@H]1OC(=O)[C@H](C)[C@@H](O[C@H]2C[C@@](C)(OC)[C@@H](O)[C@H](C)O2)[C@H](C)[C@@H](O[C@@H]2O[C@H](C)C[C@H](N(C)C)[C@H]2O)[C@](C)(O)C[C@@H](C)C(=O)[C@H](C)[C@@H](O)[C@]1(C)O`: the compound was classed as inactive.

As for `O=C(NS(=O)(=O)/C=C/c1ccccc1)c1ccc(F)cc1Cl`, the result was inactive.

Consider `CCCCCCc1ccc(O)cc1O`, for which the compound was classed as inactive.

Regarding `O=C(O)c1cccc(Oc2ccccc2)c1`, the result was inactive.

In the case of `CC(C)=CCC/C(C)=C/CO`, the result was inactive.

Take `CC(=O)OCCC(C)C`: the result was inactive.

In the case of `O=c1n(CC2CO2)c(=O)n(CC2CO2)c(=O)n1CC1CO1` (stereo not given), the compound was classed as inactive.

For `Cc1[nH]cnc1C[C@H]1CCc2c(C)c3ccccc3n2C1=O`, the outcome was inactive.

As to `CCCN(C1CCN(C(=O)C2CCNCC2)CC1)[C@@H]1CCc2ccc(OC)cc2C1`, the concentration at half-maximal activity (AC50) was 146 µM (active).

With `COCCOCCOCCOC`, the outcome was inactive.

On to `CC(=O)OC[C@H]1O[C@@](COC(C)=O)(O[C@H]2O[C@H](COC(C)=O)[C@@H](OC(C)=O)[C@H](OC(C)=O)[C@H]2OC(C)=O)[C@@H](OC(C)=O)[C@@H]1OC(C)=O`, for which the outcome was inactive.

As to `O=P(OC(CCl)CCl)(OC(CCl)CCl)OC(CCl)CCl`, the compound was called inactive.
